Source: PubChem BioAssay
DUSP3 inh = DUSP3 (human) phosphatase inhibition; P51452; recombinant VHR phosphatase, pNPP absorbance; inhibition, % at 13.3 µM; hit rate 0.52% among 290,000; in the data active means inhibition above about 50%
Mtb hypoxia rep = inhibitors of hypoxia-regulated fluorescent reporter in Mycobacterium tuberculosis; AID 1159583; fluorescence inhibition, % (test concentration not listed); hit rate 0.1% among 300,000; M. tuberculosis hypoxia-regulated fluorescent reporter, fluorescence; in the data active means fluorescence inhibition mostly above about 23%, no sharp cut-off; inactive means mostly below about 17%
UGM FP inh = inhibitors of M. tuberculosis UDP-galactopyranose mutase; hit rate 0.06% among 320,000; purified UGM, fluorescence polarization probe displacement; inhibition, % at 10 µM; P9WIQ1; AID 504406; in the data active means inhibition above about 10%, passing the limit was not always enough
Target sequence (P9WIQ1 whole entry, looked up): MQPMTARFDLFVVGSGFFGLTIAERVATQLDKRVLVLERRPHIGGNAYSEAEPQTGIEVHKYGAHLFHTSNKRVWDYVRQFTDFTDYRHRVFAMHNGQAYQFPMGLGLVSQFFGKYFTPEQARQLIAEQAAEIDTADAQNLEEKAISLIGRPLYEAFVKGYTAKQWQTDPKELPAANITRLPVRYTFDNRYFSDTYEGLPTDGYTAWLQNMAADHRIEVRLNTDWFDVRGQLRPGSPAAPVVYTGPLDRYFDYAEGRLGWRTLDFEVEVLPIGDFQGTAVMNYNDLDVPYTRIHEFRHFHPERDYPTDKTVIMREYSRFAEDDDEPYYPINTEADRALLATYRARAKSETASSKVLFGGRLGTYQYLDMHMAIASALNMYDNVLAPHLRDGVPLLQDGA
Mtb betalactam = beta-lactam sensitization of Mtb H37Rv | hit rate 0.27% among 330,000 | inhibition, % at 25 µM | AID 434955 | M. tuberculosis H37Rv growth with meropenem, percent inhibition; call rule not given here;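 further: growth measured after seven days incubation then overnight dye step; 0% = bacteria only wells and 100% = bacteria with antibiotic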
Rv3671c inh = inhibits the M. tuberculosis serine protease Rv3671c. P9WHR9. inhibition, % at 5.96 µM. hit rate 0.048% among 320,000. AID 2606; in the data active means inhibition above about 38%;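 further: extracellular domain of Rv3671c used as enzyme; 0% = enzyme with DMSO and 100% = no enzyme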
An asterisk follows results filed as active; nt = no result shown. Most compounds without a hit are left out; they make up all but 0.59% or so of the library.

SMILES	DUSP3 inh	Mtb hypoxia rep	UGM FP inh	Mtb betalactam	Rv3671c inh
O=C(NCCO)c1cc2ccccc2cc1O	-18	3	2	-2	-4
COc1ccc(C(=O)NCCN2C(=O)S/C(=C\c3cccnc3)C2=O)c(OC)c1OC	1	4	-3	1	-2
O=C(CN1CCN(c2ccc(O)cc2)CC1)Nc1cc(S(=O)(=O)N2CCCC2)ccc1Cl	10	16	1	1	3
COc1ccc(NC2CCCN(C(=O)CCc3ccncc3)C2)cc1OC (stereo unspecified)	54*	0	1	-2	-7
COc1ccc(OCC(O)Cn2c(N3CCCCC3)nc3c2c(=O)n(C)c(=O)n3C)cc1 (stereo unspecified)	58*	1	-1	-1	1
O=C(N/N=C/c1ccc[nH]1)c1cccc(Br)c1	13	nt	-4	87	7
Cc1cc(C)cc(NC(=O)Nc2cnccn2)c1	-8	10	-1	-4	4
CCC(C)NC(=O)NCc1ccccc1F (stereo unspecified)	56*	16	-1	-4	10
COCc1cc(C)nc2sc(C(=O)Nc3ccccc3F)c(N)c12	10	15	0	6	5
Cc1ccc(O)c(NC(=O)c2cc([N+](=O)[O-])ccc2Cl)c1	52*	-4	-1	12	12
CC1=NN(C(C#N)c2ccccc2O)C(C)(C)C1 (stereo unspecified)	12	-4	1	-4	10
CCC(=O)Nc1ccc(N2CCCCC2)c(C(=O)Nc2ccc(OC)cc2)c1	4	9	0	8	-33
Cn1c(=O)c(C(=O)NC2CCCCCC2)c(O)c2ccccc21	60*	5	0	6	nt
O=C(NCCCn1ccnc1)C1CC(c2ccccc2Cl)=NO1 (stereo unspecified)	11	3	1	-1	9
CCCn1c(N)c(N(CCOC)C(=O)c2ccc([N+](=O)[O-])c(C)c2)c(=O)[nH]c1=O	-15	0	-1	-7	3
Cc1ccc(NC(=O)Cn2ncc3c([nH]c4ccccc43)c2=O)cc1Cl	58*	5	0	-1	-16
Cn1c(SCC(=O)Nc2ccc(NC(=O)c3ccccc3)cc2)nnc1-c1ccncc1	52*	-12	3	4	2
CCOC(=O)Cc1csc(NC(=O)CSc2nc(N)c3c(C)c(C)sc3n2)n1	50*	13	1	-3	-56
COc1cccc2c1C(=O)c1c(O)c3c(c(O)c1C2=O)C[C@@](O)(C(=O)CO)C[C@@H]3O[C@H]1C[C@H](N)[C@@H](O)[C@H](C)O1	nt	nt	38*	94	37
O=C(Cn1c(=O)oc2ccccc21)Nc1ccc(F)c(F)c1	57*	13	1	-6	-4
CC(=O)c1ccc(C(=O)N2CCC(CO)(Cc3cccc(C(F)(F)F)c3)CC2)cc1	53*	0	-6	5	2
CCOC(=O)C1=C(C)Nc2ccccc2N=C1NC(=O)Cc1ccc(OC)cc1	51*	15	-1	-7	-7
CCN(CC)S(=O)(=O)c1ccc(NC(=O)COC(=O)c2cc(S(=O)(=O)Nc3ccc(OC)cc3)ccc2O)cc1	2	11	-2	-12	-80
COc1cc(O)cc2cc3c(c(O)c12)C(=O)CC(C)(O)O3 (stereo unspecified)	14	nt	-1	-2	-5
CC1CCN(c2nc3ccccn3c(=O)c2C=O)CC1	15	45*	1	-3	7
SMILES	DUSP3 inh	Mtb hypoxia rep	UGM FP inh	Mtb betalactam	Rv3671c inh
COC(=O)C1=C(c2ccccc2OCc2ccccc2)CC2CCC1N2C(=O)NCc1ccc([N+](=O)[O-])cc1 (stereo unspecified)	nt	3	nt	nt	nt
OC(CNCC1CCCCC1)COc1ccccc1 (stereo unspecified)	51*	5	0	-3	-14
Cc1cc2ncn(/N=C/c3ccc([N+](=O)[O-])o3)c2cc1C	52*	nt	4	100	4
Cc1ccnc2nc(C(=O)Nc3nc4ccccc4s3)nn12	14	53*	-1	92	0
CC(C)(C)c1cc[n+](-c2[nH]c(=O)sc2/C=N/NC([S-])=Nc2ccccc2)cc1	45	nt	18*	2	9
CCNc1oc(COc2ccccc2F)nc1C#N	6	4	-1	-10	2
Brc1ccc(Oc2nsnc2N2CCOCC2)cc1	-7	11	0	-9	-9
Cc1cc(C)c(C(=O)NNC(=O)c2cccnc2)c(C)c1	56*	12	3	3	-3
CC1(C)C(=O)Nc2ccccc2N1C(=O)COC(=O)c1cc(S(=O)(=O)N2CCOCC2)ccc1F	0	6	-1	-3	7
CC(C)c1cc(C(=O)NN=Cc2cccnc2)cs1	nt	-3	nt	nt	nt
CCCc1cc(=O)n2[nH]c(Cc3ccccc3)nc2n1	10	nt	2	-8	-2
O=C(CN(C(=O)CNS(=O)(=O)c1ccccc1)C1CCCC1)NCC1CCCO1 (stereo unspecified)	16	nt	-2	-12	-3
CCC(/C=C1\Sc2ccc(OC)cc2N1CCO)=C\c1sc2ccc(OC)cc2[n+]1CCO	-8	nt	0	96	-459
Cc1ccc2nc3c(c(N)c2c1)CCN3C	58*	nt	1	-1	3
CCOC(=O)C1C(=O)C(=O)N(C2CCCCC2)C1C(=O)OCC (stereo unspecified)	nt	0	nt	nt	nt
CCn1cc(C(=O)NNC(=O)c2ccc(Cl)cc2)c(=O)c2ccc(C)nc21	52*	6	-2	-1	10
O=C(Nc1c(C(=O)C2CC2)oc2ccccc12)c1ccc(Cl)cc1	51*	nt	-1	3	6
Cc1nnc(NC(=O)CSc2ccc(-c3ccccn3)nn2)s1	-10	68*	3	2	2
CCOc1cc(C(=O)NCCN2C(=O)S/C(=C\c3cccnc3)C2=O)cc(OCC)c1OCC	53*	nt	-2	6	2
O=C(Nc1nnc(-c2ccccc2Cl)o1)c1ccco1	2	6	0	94	3
O=C(O)C(Cc1ccc(O)cc1)NC(=O)C(c1ccccc1)c1ccccc1 (stereo unspecified)	nt	15	nt	nt	nt
COc1ccc(Cl)cc1NC(=O)C12CCC(C)(C(=O)O1)C2(C)C (stereo unspecified)	9	4	-1	-8	0
CCN(CC)S(=O)(=O)c1ccc(NC(=O)COc2c(OC)cccc2OC)cc1	56*	2	2	2	-2
CSc1nc2c(c(=O)[nH]c(=O)n2C)n1Cc1ccccc1	1	19	0	1	-1
Cc1ccc(-c2nc(Nc3cccc(O)c3)c3ccccc3n2)cc1	nt	5	1	6	-55
CCC1CCCCN1CCCNC(=O)c1ccc(N2CCCC2=O)cc1 (stereo unspecified)	56*	3	-2	-2	5
Cc1cc(C)n2nc(NCc3ccccc3)nc2n1	1	14	0	-7	1
CC1CCCC(O)(C(C(=O)O)c2ccccc2)C1 (stereo unspecified)	nt	14	nt	nt	nt
COc1ccc(CC(=O)Nc2ccc(N3CCCC3)c(C)c2)cc1	50*	3	-1	8	0
O=Cc1c(NCc2ccccc2F)c2ccccc2[nH]c1=O	16	15	4	-6	2
